# Test results from PubChem BioAssay AID1724 (National Center for Advancing Translational Sciences (NCATS), 2009).
# Inconclusive results are not listed. The source made the active and inactive calls. Calls come from the whole dose curve; as a rule, active = well fitted inhibition curve with a large enough effect; inconclusive = small, poorly fitted or top-dose-only effect, or effect the other way; inactive = no such curve, though single readings can be large or run the other way.
# Assay: Confirmation Concentration-Response Assay for Inhibitors of the ERK Signaling Pathway using a Homogeneous Screening Assay
# Conditions: HEK293 cells, hormone-stimulated phospho-ERK AlphaScreen; series mostly up to 40.9 µM; activity change, negative = inhibition: at the top concentration
# Text: qHTS Assay for Inhibitors of the ERK Signaling Pathway using a Homogeneous Screening Assay
# NIH Chemical Genomics Center [NCGC]
# NIH Molecular Libraries Screening Centers Network [MLSCN]
# Assay Submitter (PI): Dr. Wei Zheng, NCGC/NIH
# The Ras/extracellular-signal-regulated kinase (ERK) mitogen activated protein (MAP) kinase signaling pathway (ERK1/2 cascade) plays is a key role in transmitting signals from the cell surface to the nucleus (Nishida and Gotoh 1993; Chang and Karin, 2001). The cascade is initiated by the small G-protein Ras, which recruits Raf […], where activation occurs. Alternatively, this pathway can be activated by elevating intracellular cAMP.
# Activation of the ERK pathway is essential in increased cell division and cell survival. Sustained and constitutive activation of the ERK pathway, however, has been linked to uncontrolled cell proliferation, increased cell survival, and tumor progression. Thus, the ERK has been as an attractive target for cancer chemotherapy in the past few years (Sebolt-Leopold and Herrera, 2004). Given its physiological and pathological importance, assessment of ERK phosphorylation has been broadly performed in both basic research and drug discovery. Most assays for the measurement of ERK phosphorylation use the antibody-based detection methods, such as western blot and ELISA. These assays require multiple reagent additions with cell wash steps and are not suitable for high-throughput screening.
# The current cell-based ERK phosphorylation assay was performed using AlphaScreen platform. […]
# HEK293 cells stably expressing type-1 vasopressin receptor (V1b) were maintained in DMEM medium (Invitrogen, Carlsbad, CA) at 37C under a humidified atmosphere containing 5% CO2 and 95% air. […] The ERK phosphorylation in cells was determined using an AlphaScreen assay kit provided by PerkinElmer. […] AC50 values were determined from concentration-response data modeled with the standard Hill equation. […]
# (10) Detect the assay plate in an EnVision plate reader (PerkinElmer) using the AlphaScreen detection mode. […]
Structure (SMILES),"activity change, negative = inhibition",Potency
CC1=CC(=O)c2c(O)cccc2C1=O,-128% (inactive),–
O=C1NC(=O)C(=Cc2ccccc2Oc2ccc(F)cc2)C(=O)N1,2.48% (inactive),–
N#Cc1c(Cl)c(Cl)c(Cl)c(C#N)c1Cl,–,2240 nM (active)
